This note sets out measurements from ChEMBL document CHEMBL3988442, “University of Dundee, Small-Polar-MMV Screening Library” (2021).

Holding throughout (design): scale not given: direction of the effect not stated beside the values
Experiment [1] concerns the target Protein translocase subunit SecA (Escherichia coli (strain K12)) (UniProt P10408). Briefly: Assay to Identify E. coli SecA ATPase Inhibitors. In kind it is functional. The following applies: 30 µM.
The target in experiment [2] is T1, Ubiquitin-activating enzyme e1, putative (Leishmania donovani (strain BPK282A1)) (UniProt E9BSI1).
T1 sequence (whole entry): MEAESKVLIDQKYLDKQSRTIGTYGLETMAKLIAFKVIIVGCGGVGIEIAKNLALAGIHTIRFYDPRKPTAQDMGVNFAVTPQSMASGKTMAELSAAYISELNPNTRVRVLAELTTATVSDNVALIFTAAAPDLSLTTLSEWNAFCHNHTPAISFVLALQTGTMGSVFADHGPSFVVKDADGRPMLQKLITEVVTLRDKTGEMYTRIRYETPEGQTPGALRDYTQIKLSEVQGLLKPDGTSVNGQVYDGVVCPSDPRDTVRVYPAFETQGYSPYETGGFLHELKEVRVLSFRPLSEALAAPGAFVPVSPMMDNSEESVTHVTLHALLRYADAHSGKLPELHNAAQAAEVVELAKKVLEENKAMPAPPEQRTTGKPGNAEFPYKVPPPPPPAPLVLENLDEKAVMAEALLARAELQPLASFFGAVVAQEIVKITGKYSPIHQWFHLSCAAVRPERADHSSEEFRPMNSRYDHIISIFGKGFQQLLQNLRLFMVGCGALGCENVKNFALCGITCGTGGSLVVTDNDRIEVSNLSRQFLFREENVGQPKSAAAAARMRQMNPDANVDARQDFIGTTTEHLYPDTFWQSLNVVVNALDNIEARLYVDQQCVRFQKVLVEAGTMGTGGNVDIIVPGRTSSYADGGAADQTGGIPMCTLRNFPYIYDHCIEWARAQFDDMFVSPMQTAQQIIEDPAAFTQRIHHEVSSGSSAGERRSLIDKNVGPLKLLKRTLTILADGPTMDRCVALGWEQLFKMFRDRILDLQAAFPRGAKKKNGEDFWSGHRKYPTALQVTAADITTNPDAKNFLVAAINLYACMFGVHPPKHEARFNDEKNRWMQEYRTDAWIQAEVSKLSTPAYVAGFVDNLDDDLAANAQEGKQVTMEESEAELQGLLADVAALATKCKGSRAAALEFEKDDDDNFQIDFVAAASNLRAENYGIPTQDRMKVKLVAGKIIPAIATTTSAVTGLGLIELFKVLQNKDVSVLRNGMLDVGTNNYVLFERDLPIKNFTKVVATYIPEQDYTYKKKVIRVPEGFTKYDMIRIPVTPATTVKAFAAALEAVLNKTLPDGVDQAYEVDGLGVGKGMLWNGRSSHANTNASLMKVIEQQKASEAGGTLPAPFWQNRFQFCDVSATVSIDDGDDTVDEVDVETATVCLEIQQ
Briefly: Leishmania donovani Ubiquitin Activating Enzyme (LdE1). The class given is functional. The following applies: 30 µM.

Experiment [3] addresses AMP-activated protein kinase, AMPK (Homo sapiens) (UniProt P54646+O43741+P54619+Q9UGJ0+Q9Y478+Q13131+Q9UGI9). Briefly: AMP-dependent Kinase enzyme assay. An in vitro enzyme assay that detects ADP turnover that is directly proportional to AMPK activity. This uses naive AMPK that is activated during the assay with MK-8722. The following applies: 30 µM. In kind it is functional.

In experiment [4] the target is Sialic acid-binding Ig-like lectin 9 (Homo sapiens) (UniProt Q9Y336). Description: Hs-Siglec9 ALPHAscreen SOP 20170721. The following applies: 10 µM. (In general: Bead proximity is the source of the signal in Alpha formats.)
Chain of Sialic acid-binding Ig-like lectin 9 (Homo sapiens) (Q9Y336 whole entry): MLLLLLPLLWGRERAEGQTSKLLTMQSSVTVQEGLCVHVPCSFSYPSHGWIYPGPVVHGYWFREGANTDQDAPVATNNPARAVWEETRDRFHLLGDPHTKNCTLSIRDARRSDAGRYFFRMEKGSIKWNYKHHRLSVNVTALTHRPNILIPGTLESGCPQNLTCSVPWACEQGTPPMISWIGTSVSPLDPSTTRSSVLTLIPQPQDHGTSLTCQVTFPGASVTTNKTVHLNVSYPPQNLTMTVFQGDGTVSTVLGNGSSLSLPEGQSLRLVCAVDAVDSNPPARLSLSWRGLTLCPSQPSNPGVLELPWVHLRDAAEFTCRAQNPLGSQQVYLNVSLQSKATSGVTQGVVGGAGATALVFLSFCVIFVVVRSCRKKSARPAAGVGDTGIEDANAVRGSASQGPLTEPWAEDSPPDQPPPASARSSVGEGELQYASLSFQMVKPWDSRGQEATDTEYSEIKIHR
The subject of experiment [5] is Trypanosoma cruzi. Briefly: Trypanosoma cruzi phosphomannomutase and mannose-1-phosphate guanylyltransferase assay. In kind it is functional. The following applies: 10 µM.
In experiment [6] the target is T2, Arginase-2, mitochondrial (Homo sapiens) (UniProt P78540).
T2 sequence (whole entry): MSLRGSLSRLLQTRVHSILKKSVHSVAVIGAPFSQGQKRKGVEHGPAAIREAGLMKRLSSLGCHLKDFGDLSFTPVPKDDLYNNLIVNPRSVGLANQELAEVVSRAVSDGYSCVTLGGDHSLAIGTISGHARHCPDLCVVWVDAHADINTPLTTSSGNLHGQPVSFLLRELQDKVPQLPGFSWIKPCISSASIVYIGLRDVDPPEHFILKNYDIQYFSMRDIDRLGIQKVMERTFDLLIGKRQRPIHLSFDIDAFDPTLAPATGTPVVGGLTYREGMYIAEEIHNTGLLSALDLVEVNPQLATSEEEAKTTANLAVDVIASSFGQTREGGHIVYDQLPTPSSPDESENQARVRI
Description: in vitro enzyme assay to detect the production of urea directly proportional to the activity of Arginase II. Also: in the data most compounds retested in dose-response had high values. The class given is functional. The following applies: 33.3 µM.

For experiment [7], the target named is T3, Proteasome subunit beta (Trypanosoma cruzi) (UniProt O96673).
T3 sequence (whole entry): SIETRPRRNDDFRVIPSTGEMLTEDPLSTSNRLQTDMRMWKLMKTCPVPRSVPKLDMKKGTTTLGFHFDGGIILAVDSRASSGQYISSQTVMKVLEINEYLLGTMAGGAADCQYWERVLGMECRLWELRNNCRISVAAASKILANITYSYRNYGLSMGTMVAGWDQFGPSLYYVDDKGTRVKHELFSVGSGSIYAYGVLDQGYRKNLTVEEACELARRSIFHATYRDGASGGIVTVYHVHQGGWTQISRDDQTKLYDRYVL
Briefly: Trypanosoma cruzi proteasome chymotrypsin-like activity (TcProtChymo) assay. Also: in the data most compounds retested in dose-response had high values. The class given is functional. The following applies: 9.37 µM.

The species entered for experiment [8] is Homo sapiens. Description: To identify inhibition of the IFN signalling (Jak-Stat) pathway via expression of an eGFP reporter gene under the control of an IFN-stimulated response element (ISRE) containing MxA promoter. The class given is functional. The following applies: 30 µM. (Reporter assays use an easily measured gene product as a stand-in for the process of interest.)

The target of experiment [9] is T4, Tyrosyl-tRNA synthetase, putative (Trypanosoma cruzi (strain CL Brener)) (UniProt Q4DSP6).
T4 sequence (whole entry): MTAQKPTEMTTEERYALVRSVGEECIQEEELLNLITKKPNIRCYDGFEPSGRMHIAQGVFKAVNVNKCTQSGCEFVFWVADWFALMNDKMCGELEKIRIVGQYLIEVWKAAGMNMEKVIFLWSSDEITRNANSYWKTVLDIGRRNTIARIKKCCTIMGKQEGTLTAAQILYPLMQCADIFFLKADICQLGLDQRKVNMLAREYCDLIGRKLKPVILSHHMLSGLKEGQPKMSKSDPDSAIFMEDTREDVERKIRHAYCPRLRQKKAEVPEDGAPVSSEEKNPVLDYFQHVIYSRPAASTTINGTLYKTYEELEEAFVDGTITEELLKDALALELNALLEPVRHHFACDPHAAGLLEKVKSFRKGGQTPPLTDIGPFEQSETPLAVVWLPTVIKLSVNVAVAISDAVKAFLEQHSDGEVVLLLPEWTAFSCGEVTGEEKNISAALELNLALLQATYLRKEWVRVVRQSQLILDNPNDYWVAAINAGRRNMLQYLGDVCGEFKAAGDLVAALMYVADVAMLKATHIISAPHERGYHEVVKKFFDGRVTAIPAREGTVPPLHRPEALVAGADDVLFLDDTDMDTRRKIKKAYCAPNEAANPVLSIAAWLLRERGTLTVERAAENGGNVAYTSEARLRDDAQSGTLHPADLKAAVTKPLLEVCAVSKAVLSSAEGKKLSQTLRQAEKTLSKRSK
Briefly: Trypanosoma cruzi tyrosyl tRNA synthetase (TcYRS) _High Tyrosine SOP. Also: in the data most compounds retested in dose-response had high values. The class given is functional. The following applies: 30 µM.

Experiment [10] addresses T4, Tyrosyl-tRNA synthetase, putative (Trypanosoma cruzi (strain CL Brener)). Briefly: Trypanosoma cruzi tyrosyl tRNA synthetase (TcYRS) SOP. In kind it is functional. The following applies: 30 µM.
Experiment [11] deals with Chromo domain-containing protein 1 (Saccharomyces cerevisiae (strain ATCC 204508 / S288c) (Baker's yeast)) (UniProt P32657). Description: ScCHD-1 Enzyme Inhibition Assay. Also: in the data most compounds retested in dose-response had high values. The following applies: 30 µM. In kind it is functional.
Chain of Chromo domain-containing protein 1 (Saccharomyces cerevisiae (strain ATCC 204508 / S288c) (Baker's yeast)) (P32657 whole entry, the tested form may be a part): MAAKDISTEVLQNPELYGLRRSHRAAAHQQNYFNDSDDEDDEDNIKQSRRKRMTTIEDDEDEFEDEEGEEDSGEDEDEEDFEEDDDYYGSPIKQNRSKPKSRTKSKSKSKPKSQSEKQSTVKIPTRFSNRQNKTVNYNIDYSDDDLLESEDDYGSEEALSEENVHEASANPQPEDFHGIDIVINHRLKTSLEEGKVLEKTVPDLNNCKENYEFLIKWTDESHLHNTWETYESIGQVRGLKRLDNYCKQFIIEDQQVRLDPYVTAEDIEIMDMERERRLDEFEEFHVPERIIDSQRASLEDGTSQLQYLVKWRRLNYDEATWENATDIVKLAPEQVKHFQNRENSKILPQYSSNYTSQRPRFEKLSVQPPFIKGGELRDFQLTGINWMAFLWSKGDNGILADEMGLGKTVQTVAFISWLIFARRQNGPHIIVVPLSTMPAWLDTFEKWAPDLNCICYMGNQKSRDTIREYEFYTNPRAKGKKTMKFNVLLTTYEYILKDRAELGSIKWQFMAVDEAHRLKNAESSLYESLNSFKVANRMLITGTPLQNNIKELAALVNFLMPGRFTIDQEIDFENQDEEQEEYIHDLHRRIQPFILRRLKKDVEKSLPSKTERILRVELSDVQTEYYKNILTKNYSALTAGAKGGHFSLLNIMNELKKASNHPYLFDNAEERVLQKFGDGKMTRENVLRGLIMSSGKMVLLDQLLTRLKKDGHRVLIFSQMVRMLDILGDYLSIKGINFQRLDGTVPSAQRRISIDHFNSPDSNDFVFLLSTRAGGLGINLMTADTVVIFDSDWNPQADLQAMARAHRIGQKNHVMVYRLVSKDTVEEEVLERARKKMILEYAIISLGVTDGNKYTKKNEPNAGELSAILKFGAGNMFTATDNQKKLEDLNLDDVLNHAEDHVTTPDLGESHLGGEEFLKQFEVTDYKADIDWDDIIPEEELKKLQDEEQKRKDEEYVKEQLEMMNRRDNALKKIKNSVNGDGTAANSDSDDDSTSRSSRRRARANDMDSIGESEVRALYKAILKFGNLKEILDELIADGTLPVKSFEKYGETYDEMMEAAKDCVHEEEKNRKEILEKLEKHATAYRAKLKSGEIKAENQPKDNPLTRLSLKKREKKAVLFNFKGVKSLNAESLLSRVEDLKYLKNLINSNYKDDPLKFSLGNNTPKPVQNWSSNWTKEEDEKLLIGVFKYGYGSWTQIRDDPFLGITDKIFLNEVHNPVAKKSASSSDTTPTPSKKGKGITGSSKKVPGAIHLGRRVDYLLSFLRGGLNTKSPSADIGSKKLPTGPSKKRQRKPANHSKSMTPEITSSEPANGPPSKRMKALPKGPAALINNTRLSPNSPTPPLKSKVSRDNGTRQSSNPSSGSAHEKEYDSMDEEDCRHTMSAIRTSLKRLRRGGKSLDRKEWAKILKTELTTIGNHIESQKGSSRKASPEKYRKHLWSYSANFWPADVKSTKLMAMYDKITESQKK

Each structure is given as a SMILES string. For some of these results: Results with a measured potency or affinity are listed apart.

Chain of Protein translocase subunit SecA (Escherichia coli (strain K12)) (P10408 whole entry): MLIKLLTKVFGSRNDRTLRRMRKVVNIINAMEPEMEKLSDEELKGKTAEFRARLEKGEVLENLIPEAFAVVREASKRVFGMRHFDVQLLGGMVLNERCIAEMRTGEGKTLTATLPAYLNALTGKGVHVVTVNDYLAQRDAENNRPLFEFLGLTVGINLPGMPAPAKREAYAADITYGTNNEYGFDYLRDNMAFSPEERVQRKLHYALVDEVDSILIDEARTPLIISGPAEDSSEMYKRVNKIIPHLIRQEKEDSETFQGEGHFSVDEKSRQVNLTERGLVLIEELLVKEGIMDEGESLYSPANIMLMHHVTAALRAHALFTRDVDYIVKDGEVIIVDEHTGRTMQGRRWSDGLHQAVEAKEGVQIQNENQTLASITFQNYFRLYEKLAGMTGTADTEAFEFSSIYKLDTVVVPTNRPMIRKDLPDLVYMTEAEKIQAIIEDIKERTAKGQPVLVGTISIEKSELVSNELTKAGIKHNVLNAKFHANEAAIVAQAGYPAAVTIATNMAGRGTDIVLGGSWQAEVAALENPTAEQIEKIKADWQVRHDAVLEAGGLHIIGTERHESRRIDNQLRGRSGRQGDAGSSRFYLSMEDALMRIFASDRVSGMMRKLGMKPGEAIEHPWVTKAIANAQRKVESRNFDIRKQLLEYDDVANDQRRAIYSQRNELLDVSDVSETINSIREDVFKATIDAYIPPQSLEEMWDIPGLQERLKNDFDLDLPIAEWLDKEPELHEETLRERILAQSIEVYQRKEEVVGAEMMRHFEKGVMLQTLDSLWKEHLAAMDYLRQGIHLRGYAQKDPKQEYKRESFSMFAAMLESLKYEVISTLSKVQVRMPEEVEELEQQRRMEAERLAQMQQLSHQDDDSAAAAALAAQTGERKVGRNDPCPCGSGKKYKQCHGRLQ

Take `CCOCCCNC(=O)c1ccccc1S(C)(=O)=O`: the Percent Effect in experiment [1] was -4.36%; in experiment [2], 0%; in experiment [3], 7.43%; in experiment [4], 5.86%; in experiment [5] it was 2.82%; in experiment [6] it was -8.28%. In addition, the Percent Effect is 11.6% in experiment [7]; -12.4% in [8]; 1.06% in experiment [9]; 5.2% in experiment [10]; 0.767% in [11].
Turning to `CCSc1ccc(C(=O)Nc2c(C)nn(C(C)C)c2C)cn1`, the Percent Effect is -9.54% in experiment [1]; -2.74% in [2]; 1.71% in experiment [3]; -2.98% in [4]; -0.198% in experiment [5]; -1.2% in experiment [6]. Also, the Percent Effect in experiment [7] is 4.71%; in [8], 20.2%; in [9], 0%; in [10] it was 1.24%; in [11], -2.1%.
Regarding `CC(=O)N1CCC2(CCCN(C(=O)c3ccccc3)C2)C1` (stereo unspecified), the Percent Effect in experiment [1] was -2.42%; in experiment [2] it was 0%; in experiment [3], 11%; in [4] it was -1.1%; in experiment [5], -1.57%; in experiment [6], 3.03%. The Percent Effect was 1.85% in [7]; -0.0486% in experiment [8]; 2.13% in experiment [9]; 1.28% in [10]; 5.13% in [11].
For the compound `CN1CCN(c2ncccc2CNc2ncccc2C#N)CC1`, the Percent Effect in [1] was -5.21%; in experiment [2], 8.11%; in [3], -1.66%; in experiment [4] it was 20.8%; in experiment [5], -2.44%; in experiment [6], 3.72%. Further, the Percent Effect in experiment [7] is 3.86%; in [8], -10.1%; in experiment [9], 4.3%; in experiment [10] it was 13.6%; in [11] it was -4.55%.
As to `CN(Cc1cnccn1)C(=O)c1ccnc(OC2CCC2)c1`, the Percent Effect in experiment [1] was 2.54%; in [2], -2.7%; in experiment [3], 1.16%; in experiment [4] it was 4.85%; in experiment [5] it was 0.193%; in experiment [6], 1.43%. Also, the Percent Effect is 1.9% in experiment [7]; 4.71% in [8]; -0.529% in experiment [9]; 4.88% in experiment [10]; 8.01% in experiment [11].
In the case of `COc1ccc(CNCCc2cc(F)cc3c2OCOC3)cc1O`, the Percent Effect in experiment [1] was -5.67%; in experiment [2], 4.17%; in experiment [3], -9.01%; in experiment [4], 0.774%; in [5] it was -2.62%; in experiment [6], -0.883%. The Percent Effect in experiment [7] was 4.74%; in [8] it was 2.67%; in [9] it was 3.16%; in experiment [10], 5.13%; in experiment [11], -2.11%.
For `Cc1nc(NC(=O)CN2CCc3c(nc(C(C)C)n3C)C2)sc1C`, the Percent Effect in [1] is -3.02%; in experiment [2], 5.41%; in experiment [3], -2.02%; in experiment [4], 11%; in experiment [5], 8.69%; in [6], -1.43%. For the same compound, the Percent Effect in experiment [7] is 19.8%; in [8], 15%; in experiment [9], 6.88%; in experiment [10] it was 19.5%; in experiment [11], -1.68%.
For the compound `Cc1cc(C(=O)N2CCCCC2c2nc(C)cs2)[nH]n1` (stereo unspecified), the Percent Effect in experiment [1] was -4.07%; in experiment [2] it was 5.2%; in experiment [3], 0.468%; in experiment [4] it was -1.4%; in experiment [5], 5.62%; in experiment [6] it was -4.27%. Further, the Percent Effect was -2.03% in experiment [7]; -9.54% in experiment [8]; 4.85% in experiment [9]; 12.2% in [10]; 84.3% in experiment [11].
As to `O=C(NCc1ccco1)[C@H]1C[C@@H]2CCN(c3ccncn3)C[C@@H]2O1`, the Percent Effect in [1] is -3.35%; in experiment [2], 10.7%; in [3], 1.73%; in experiment [4] it was 2.91%; in experiment [5] it was 6.56%; in experiment [6], -56.5%. In addition, the Percent Effect is 16.9% in experiment [7]; -18.7% in experiment [8]; 6.25% in experiment [9]; 17.5% in experiment [10]; -5.87% in experiment [11].
`CSc1nccn1-c1cccc(C(=O)NCc2nnc(C)n2C)c1`: the Percent Effect in experiment [1] is -3.63%; in experiment [2], 13.2%; in [3], -0.262%; in experiment [4], 12.6%; in experiment [5], 4.01%; in [6], 1.08%. Besides, the Percent Effect in experiment [7] is 3.98%; in experiment [8], 15.6%; in experiment [9], 6.4%; in experiment [10], 23.5%; in experiment [11], -2.71%.
As for `COc1cc(CNCc2ccnc(N3CCOCC3)c2)cc(Cl)c1OC`, the Percent Effect in [1] was -5.46%; in experiment [2], 16.2%; in experiment [3], -4.43%; in experiment [4] it was 13.4%; in experiment [5], 0.0943%; in [6], -5.21%. For the same compound, the Percent Effect in experiment [7] was 3.78%; in experiment [8], 27.8%; in experiment [9], 5.42%; in [10] it was 18.5%; in experiment [11], -8.15%.
